High-throughput results as filed in PubChem.
A selection: hits, their analogues and other compounds. The true share with any hit is near 9.3%.
M1 antag – antagonists of rat M1 muscarinic receptor; B-score at 10 µM; P08482; AID 628; CHO-M1 cells, Fluo-4 calcium, ACh EC80 antagonist mode; stronger effect = lower value; 64,000 tested, 3.4% active;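 active = calcium fluorescence response, raw or row-and-column corrected B-score, differing from the plate sample mean either way at a set confidence level, mostly lower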
Target sequence (P08482 whole entry, looked up): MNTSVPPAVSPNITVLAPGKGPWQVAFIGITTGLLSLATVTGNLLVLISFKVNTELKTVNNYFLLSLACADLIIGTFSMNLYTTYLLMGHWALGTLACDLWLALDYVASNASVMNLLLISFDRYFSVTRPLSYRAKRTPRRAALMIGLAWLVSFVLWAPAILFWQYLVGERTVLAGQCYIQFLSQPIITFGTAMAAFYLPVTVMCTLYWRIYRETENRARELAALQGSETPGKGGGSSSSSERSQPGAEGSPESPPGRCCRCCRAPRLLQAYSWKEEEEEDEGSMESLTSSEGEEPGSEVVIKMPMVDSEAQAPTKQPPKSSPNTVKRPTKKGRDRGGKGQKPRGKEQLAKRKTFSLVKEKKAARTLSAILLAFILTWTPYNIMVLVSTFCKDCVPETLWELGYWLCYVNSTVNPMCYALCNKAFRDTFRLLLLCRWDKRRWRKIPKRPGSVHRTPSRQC
NADH coupling – blocks coupling enzymes of NAD/NADH assays; IC50, µM (top dose mostly 10 µM), for the others: at the top dose inhibition; AID 774; coupled PK/LDH NADH assays, four targets; 65,000 tested, 0.02% active;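 active = single-dose screening hits from any of four coupled enzyme assays that gave an IC50 when retested across doses; inconclusive = no clear call, values can overlap the other calls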;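 note: the DPM-DC format reads NADH fluorescence rather than 340 nm absorbance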
Autofluor 339 – intrinsic fluorescence of library compounds, ex339/em460 – biochemical, MLSMR library, data from DPM-DC assay, artefact control, profiling panel. compound autofluorescence, ex339/em460 nm, NADH buffer; stronger effect = higher value; 1 = no-compound wells, NADH background. fluorescence fold increase at 10 µM. 65,000 tested, 5.5% active;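 active = at 10 µM, mean starting fluorescence two-fold or more over control wells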;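 note: signal is the first read of a kinetic run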
M1 agonist – M1 muscarinic receptor agonism. CHO-M1 cells, Fluo-4 calcium fluorescence, agonist mode; stronger effect = higher value. B-score at 10 µM. 64,000 tested, 3% active;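 active = fluorescence rise, raw or as B-score row- and column-corrected plate score, outside the 99.7% band of its plate's samples, either direction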
Htt clearance – compounds clearing mutant huntingtin protein. inhibition, % at 1.5 µM. 47,000 tested, 0.42% active. HeLa Exon1htt(103Q)mCFP, aggregate imaging; zero = plate's median compound well. AID 853;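 active = inhibition of aggregate fluorescence above about 70%, also judged a hit by eye on the cell image, limit read from the data, passing the limit was not always enough; inconclusive = no rule stated for this call; inactive = not judged a hit on image review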;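 note: cells exposed to compound for three days before fixation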
Abs 340nm – compound absorbs light at 340 nm; fold change at 10 µM; 65,000 tested, under 10 active; compound absorbance at 340 nm, fold over control;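 active = at 10 µM dose, initial 340 nm absorbance at least 2 fold that of control wells; inactive = change under 2 fold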;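 note: initial absorbance extrapolated from kinetic A340 decline of NADH oxidation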
* marks the source's active call; other numbers are inactive results; i = inactive; ? = inconclusive; . = no result shown.

SMILES	M1 antag	NADH coupling	Autofluor 339	M1 agonist	Htt clearance	Abs 340nm
Cc1ccc(NC(=O)CS(=O)CC(=O)N(c2ccc(C)cc2)C(C)C(=O)NC2CCCCC2)cc1 (configuration not stated)	.	.	.	.	36.6	.
CCOC(=O)c1cc(-c2nnc(-c3ccc(Oc4ccccc4)cc3)o2)c(C)nc1C	0.11	4.0%	1.34	-0.933	?	0.99
COc1cc2nc(N(C)C)nc(N)c2cc1OC	0.958	11.0%	5.04*	-0.485	.	1.07
Cc1c(N=Cc2c(O)n(Cc3ccco3)c(=O)c3ccccc23)c(=O)n(-c2ccccc2)n1C	-2.83*	6.0%	1.12	-0.0266	-19.5	1.02
COc1ccc(CCC(=O)NCc2ccco2)cc1	0.197	5.0%	1.16	0.53	25.1	1.05
Cc1csc2nc3ccccc3c(=O)n12	-0.573	6.0%	2.02*	0.836	3.9	1
COc1ccc(N(CC(=O)NCc2cccnc2)S(=O)(=O)c2c(C)nn(C)c2C)cc1	1.18	7.0%	1.02	-0.965	-191.6	1.02
CC(CS(=O)(=O)c1ccc2ccccc2c1)N1CCN(C2CCCCC2)CC1 (configuration not stated)	.	.	.	.	34.5	.
CCc1nc(N2CCCC2)c(C#N)c2c1CCCC2	0.817	4.0%	1.62	0.0365	-27.3	0.93
CCC(C)C(=O)Nc1nc(C)c(-c2csc(Nc3cc(Cl)ccc3OC)n2)s1 (configuration not stated)	.	.	.	.	71.9*	.
CCCCOC(=O)n1c(=O)oc2cc(S(=O)(=O)N3CCCCC3)ccc21	0.0361	3.0%	1.08	0.49	72.3*	1.02
O=C(NC1CCCC1)C1CCCN1C(=O)Nc1ccc(Cl)cc1 (configuration not stated)	0.119	2.0%	1.12	-0.384	13.0	1.04
CC(/C=N/n1cnnc1)=C\c1ccco1	-0.00837	3441µM*	0.92	0.206	.	1.27
CC1(C)Cc2c(C#N)c(N3CCCC3)nc(-c3ccco3)c2CO1	-0.00465	9.0%	2.16*	-0.0494	.	1.05
Cc1cc(NC(=O)c2cc3nc4c(c(C(F)(F)F)n3n2)CCc2ccccc2-4)no1	-0.0168	16.0%	2.18*	-0.785	.	1.08
O=C(Nc1ccc(N2CCOCC2)cc1)c1cn2ccccc2n1	.	.	.	.	-53.1	.
CC1CCN(CCCn2c(=S)[nH]c3ccccc3c2=O)CC1	-0.474	3.0%	1.05	0.043	1.7	1.05
COc1ccc(NC(=O)CSc2nc3c(c(=O)n2-c2ccc(C)cc2)SCC3)c(OC)c1	-0.0609	1.0%	1.06	-0.661	.	1.07
O=C(CN1CCC(n2nnc3cc(F)ccc32)CC1)Nc1ccccc1N1CCOCC1	-0.0668	6.0%	1.01	0.345	-17.2	1.02
COc1ccc2[nH]c(=O)c(CN(Cc3ccc(C)cc3)Cc3nnnn3CC3CCCO3)cc2c1 (configuration not stated)	-1.86	15.0%	2.13*	0.662	-7.1	1.06
Cc1ccccc1C1CC(c2ccccc2OC(F)F)Nc2ncnn21 (configuration not stated)	0.644	5.0%	1.09	-0.364	.	1
CN(C(=O)c1ccncc1)c1nnc(-c2ccccn2)s1	-0.0159	15.0%	3.07*	-0.874	53.4	1.02
Cc1ccc(C(c2nnnn2C(C)(C)C)N(Cc2ccco2)Cc2cccs2)cc1 (configuration not stated)	0.188	4.0%	1.1	6.46	.	1
CC1CCCN(C(C(=O)Nc2ccc3c(c2)OCCO3)c2ccccc2)C1 (configuration not stated)	-0.547	6.0%	1.05	-0.317	-23.8	0.98
O=C(O)c1ccc2cccc(Cl)c2c1O	-0.526	12.0%	2.54*	0.454	-8.6	1.08
SMILES	M1 antag	NADH coupling	Autofluor 339	M1 agonist	Htt clearance	Abs 340nm
CN1CCN(c2ccccc2NC(=O)C(Cc2ccccc2)n2cccc2)CC1 (configuration not stated)	-2.21	6.0%	1.1	-0.727	-103.2	1.05
COc1cc2ccccc2cc1C(=O)OCC(=O)N1CCOCC1	0.0302	7.0%	5.06*	-0.368	.	1.02
CCOc1ccc(NC(=O)c2cc3n(n2)C(C(F)(F)F)CC(c2ccco2)N3)cc1 (configuration not stated)	-1.01	3.0%	1.11	-1.09	.	1.02
N#Cc1ccc(NC(=O)c2cc3cc4c5c(c3oc2=N)CCCN5CCC4)cc1	0.191	2.0%	1.38	166*	.	1.03
CC(=O)Nc1ccc2nc(-c3ccccn3)[nH]c2c1	0.548	8.0%	3.73*	0.628	.	1.1
COC(=O)c1ccc(S(=O)(=O)N(Cc2cc3cc4c(cc3[nH]c2=O)OCO4)C2CCCCC2)cc1	1.29	6.0%	3.57*	-0.199	.	1.04
O=c1c(-c2ccc3c(c2)OCCO3)coc2c(CN3CCOCC3)c(O)ccc12	0.0559	7.0%	3.79*	1.58	14.3	1.08
CSc1nc(NC(C)=O)nc(C)c1Br	.	.	.	.	-3.5	.
COc1ccccc1-c1c(C)oc2c(CN3CCN(CCO)CC3)c(O)ccc2c1=O	0.405	1.0%	3.92*	1.42	.	1.13
Cc1n[nH]c(C)c1-c1nc2ccccc2[nH]1	0.938	4.0%	1.03	0.0309	-39.6	1
CCc1cc(=O)oc2cc(OC(C)C(=O)O)c(Cl)cc12 (configuration not stated)	.	14.0%	2.88*	.	.	1.13
C=CCC(CC=C)(C(=O)O)c1ccccc1	-0.831	3.0%	1.11	-0.0693	-32.7	1.01
CCOC(=O)c1sc(NC(=O)c2noc3c2CCCC3)c(C(=O)OCC)c1C	0.154	3.0%	2.15*	-0.258	1.8	0.98
CCc1nnc(NC(=O)CCC(=O)N2CCN(CCc3ccccc3)CC2)s1	-0.0781	5.0%	1.08	-0.323	.	1.04
Cn1nc(-c2ccc(Cl)cc2)c2cc(C(=O)NCCCN3CCCC3)sc21	-1.73	6.0%	2.13*	-0.595	-37.1	1.12
O=C(NCCN1CCOCC1)c1ccc2ccccc2c1	.	.	.	.	-29.8	.
CCC1Oc2ccccc2N(CC(=O)Nc2ccccc2OC)C1=O (configuration not stated)	-0.196	9.0%	1.01	0.221	.	0.98
CCc1nc(N2CCOCC2)c(C#N)c2c1CCCC2	0.758	1.0%	2.02*	0.379	.	1.04
COC(=O)c1ccc(-c2nc3ccc(C)cc3o2)cc1	-0.54	14.0%	3.76*	0.0189	i	1.08
C=C1CSc2nc3ccccc3c(=O)n21	.	.	.	.	-0.2	.
CCOC(=O)CSc1nc2cc(OCC)ccc2cc1C#N	-0.242	13.0%	2.62*	-1.05	.	1.05
CN1CCN(S(=O)(=O)c2ccc3c4c(cccc24)C(=O)N3)CC1	-1.29	6.0%	2.13*	0.148	.	1.06
Cc1nnc(NC2CCCCC2)[nH]c1=O	-0.461	2.0%	1	0.1	-57.2	1
CN1OC(COC(=O)c2ccc(Cl)cc2Cl)CC1c1ccccc1 (configuration not stated)	.	.	.	.	9.1	.
O=C(O)CCCNCc1ccccc1F	0.419	5.0%	1.07	0.715	-9.6	0.98
COC(=O)CSc1nc2sc3c(c2c(=O)n1-c1ccccc1)CCN(C)C3	-2.61	13.0%	1.47	-0.276	5.0	1.1
O=c1c2c3c(sc2nc2n1CCCC2)CCCC3	.	.	.	.	-166.7	.
